Experimental data: PubChem BioAssay AID1159580 (chemical genetic matrix, 2015)
The campaign covered roughly 5,500 compounds. About 2,000 (36%) were called active. About 18% were inconclusive and are not listed. Rule as the data show it: active = normalized growth mostly below about 0.91 (no sharp cut-off); inconclusive = no clear call, values can overlap the other calls; inactive = mostly above about 0.92. The list shows a part of the results.

Assay: chemical genetic growth profiling, strain panel (AID 1159580);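 also: tested at 20 µM; growth read once vehicle control cultures reached saturation at 30 °C; 1 = growth at the plate median or of vehicle wells; lower values mean less growth of the strain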
Details: growth OD
[1] = S. cerevisiae deletion strains, locus YGR078C, strain PAC10, stronger effect = lower value
[2] = S. cerevisiae deletion strains, locus YJR075W, strain HOC1, stronger effect = lower value
[3] = S. cerevisiae deletion strains, locus YMR307W, strain GAS1, stronger effect = lower value
[4] = S. cerevisiae deletion strains, locus YNL153C, strain GIM3, stronger effect = lower value
[5] = S. cerevisiae deletion strains, locus YPL055C, strain LGE1, stronger effect = lower value

Measured: normalized growth

CCC(=O)c1ccc2c(c1)N(CC(C)N(C)C)c1ccccc1S2 (stereo unspecified)
inactive: S. cerevisiae deletion strains, locus YAL013W, strain DEP1, stronger effect = lower value 0.983 | S. cerevisiae deletion strains, locus YBR021W, strain FUR4, stronger effect = lower value 0.88 | S. cerevisiae deletion strains, locus YBR229C, strain ROT2, stronger effect = lower value 0.994 | S. cerevisiae deletion strains, locus YCL029C, strain bik1, stronger effect = lower value 1.02 | S. cerevisiae deletion strains, locus YDL035C, strain GPR1, stronger effect = lower value 0.979 | S. cerevisiae deletion strains, locus YDL074C, strain BRE1, stronger effect = lower value 0.95 | S. cerevisiae deletion strains, locus YDL101C, strain DUN1, stronger effect = lower value 0.986 | S. cerevisiae deletion strains, locus YDL134C, strain PPH21, stronger effect = lower value 0.96 | S. cerevisiae deletion strains, locus YDL185W, strain tfp1, stronger effect = lower value 0.995 | S. cerevisiae deletion strains, locus YDL192W, strain arf1, stronger effect = lower value 1.01 | S. cerevisiae deletion strains, locus YDR101C, strain arx1, stronger effect = lower value 1.01 | S. cerevisiae deletion strains, locus YDR162C, strain NBP2, stronger effect = lower value 0.988 | S. cerevisiae deletion strains, locus YDR318W, strain mcm21, stronger effect = lower value 0.994 | S. cerevisiae deletion strains, locus YDR388W, stronger effect = lower value 1 | S. cerevisiae deletion strains, locus YDR502C, strain sam2, stronger effect = lower value 0.986 | S. cerevisiae deletion strains, locus YEL061C, strain CIN8, stronger effect = lower value 0.998 | S. cerevisiae deletion strains, locus YER110C, stronger effect = lower value 1.02 | S. cerevisiae deletion strains, locus YER155C, strain BEM2, stronger effect = lower value 0.989 | S. cerevisiae deletion strains, locus YER167W, strain BCK2, stronger effect = lower value 0.998 | S. cerevisiae deletion strains, locus YGL078C, strain dbp3, stronger effect = lower value 1.01 | S. cerevisiae deletion strains, locus YGL086W, strain mad1, stronger effect = lower value 0.99 | S. cerevisiae deletion strains, locus YGL248W, strain PDE1, stronger effect = lower value 0.966 | [1] 0.992 | S. cerevisiae deletion strains, locus YGR135W, strain pre9, stronger effect = lower value 0.97 | S. cerevisiae deletion strains, locus YGR229C, strain SMI1, stronger effect = lower value 0.949 | S. cerevisiae deletion strains, locus YGR252W, strain gcn5, stronger effect = lower value 0.806 | S. cerevisiae deletion strains, locus YHR030C, strain SLT2, stronger effect = lower value 0.997 | S. cerevisiae deletion strains, locus YHR079C, strain IRE1 (second series), stronger effect = lower value 1.01 | S. cerevisiae deletion strains, locus YHR094C, strain hxt1, stronger effect = lower value 1.02 | S. cerevisiae deletion strains, locus YHR129C, strain ARP1, stronger effect = lower value 0.993 | S. cerevisiae deletion strains, locus YHR200W, strain rpn10, stronger effect = lower value 1 | S. cerevisiae deletion strains, locus YIL066C, strain RNR3, stronger effect = lower value 0.985 | S. cerevisiae deletion strains, locus YIL073C, strain SPO22, stronger effect = lower value 1.01 | S. cerevisiae deletion strains, locus YIL125W, strain kgd1, stronger effect = lower value 1.01 | S. cerevisiae deletion strains, locus YIR030C, strain dcg1, stronger effect = lower value 1.01 | S. cerevisiae deletion strains, locus YJL095W, strain BCK1, stronger effect = lower value 0.889 | S. cerevisiae deletion strains, locus YJL134W, strain LCB3, stronger effect = lower value 0.996 | S. cerevisiae deletion strains, locus YJL168C, strain set2, stronger effect = lower value 1 | S. cerevisiae deletion strains, locus YJL187C, strain SWE1 (second series), stronger effect = lower value 0.99 | S. cerevisiae deletion strains, locus YJR043C, strain POL32, stronger effect = lower value 0.96 | [2] 0.99 | S. cerevisiae deletion strains, locus YKL009W, strain mrt4, stronger effect = lower value 0.999 | S. cerevisiae deletion strains, locus YKL068W, stronger effect = lower value 0.999 | S. cerevisiae deletion strains, locus YKL085W, strain MDH1 (second series), stronger effect = lower value 0.999 | S. cerevisiae deletion strains, locus YKL085W, strain MDH1, stronger effect = lower value 0.999 | S. cerevisiae deletion strains, locus YKL190W, strain CNB1, stronger effect = lower value 0.99 | S. cerevisiae deletion strains, locus YKR001C, strain vps1, stronger effect = lower value 0.967 | S. cerevisiae deletion strains, locus YLR039C, strain RIC1, stronger effect = lower value 1.3 | S. cerevisiae deletion strains, locus YLR058C, strain SHM2, stronger effect = lower value 0.985 | S. cerevisiae deletion strains, locus YLR102C, strain apc9, stronger effect = lower value 1.02 | S. cerevisiae deletion strains, locus YLR262C, strain YPT6, stronger effect = lower value 1.35 | S. cerevisiae deletion strains, locus YLR268W, strain sec22, stronger effect = lower value 0.986 | S. cerevisiae deletion strains, locus YLR330W, strain CHS5, stronger effect = lower value 0.996 | S. cerevisiae deletion strains, locus YLR342W, strain FKS1 (second series), stronger effect = lower value 0.921 | S. cerevisiae deletion strains, locus YLR371W, strain rom2, stronger effect = lower value 1.03 | S. cerevisiae deletion strains, locus YLR418C, strain cdc73, stronger effect = lower value 0.9 | S. cerevisiae deletion strains, locus YML016C, strain PPZ1, stronger effect = lower value 0.994 | S. cerevisiae deletion strains, locus YML032C, strain rad52, stronger effect = lower value 0.982 | S. cerevisiae deletion strains, locus YML124C, strain tub3, stronger effect = lower value 1.01 | S. cerevisiae deletion strains, locus YMR078C, strain ctf18, stronger effect = lower value 1.01 | S. cerevisiae deletion strains, locus YMR223W, strain ubp8, stronger effect = lower value 0.963 | S. cerevisiae deletion strains, locus YMR263W, strain SAP30, stronger effect = lower value 0.973 | [3] 1.01 | S. cerevisiae deletion strains, locus YNL067W, strain RPL9B, stronger effect = lower value 0.99 | [4] 0.98 | S. cerevisiae deletion strains, locus YNL233W, strain BNI4, stronger effect = lower value 0.951 | S. cerevisiae deletion strains, locus YNL250W, strain rad50, stronger effect = lower value 1.01 | S. cerevisiae deletion strains, locus YNL271C, strain bni1, stronger effect = lower value 1.01 | S. cerevisiae deletion strains, locus YNL298W, strain CLA4, stronger effect = lower value 1.01 | S. cerevisiae deletion strains, locus YNL307C, strain MCK1, stronger effect = lower value 0.996 | S. cerevisiae deletion strains, locus YNR052C, strain pop2, stronger effect = lower value 1 | S. cerevisiae deletion strains, locus YOL006C, strain TOP1, stronger effect = lower value 0.852 | S. cerevisiae deletion strains, locus YOL012C, strain htz1 0.881 | S. cerevisiae deletion strains, locus YOL147C, strain pex11, stronger effect = lower value 1.01 | S. cerevisiae deletion strains, locus YOR061W, strain CKA2, stronger effect = lower value 0.999 | S. cerevisiae deletion strains, locus YOR069W, strain VPS5, stronger effect = lower value 0.996 | S. cerevisiae deletion strains, locus YOR136W, strain idh2, stronger effect = lower value 1 | S. cerevisiae deletion strains, locus YOR144C, strain elg1, stronger effect = lower value 1.01 | S. cerevisiae deletion strains, locus YOR184W, strain ser1, stronger effect = lower value 1.01 | S. cerevisiae deletion strains, locus YOR316C, strain cot1, stronger effect = lower value 1.02 | [5] 0.949 | S. cerevisiae deletion strains, locus YPR119W, strain clb2, stronger effect = lower value 1.01 | S. cerevisiae deletion strains, locus YPR141C, strain kar3, stronger effect = lower value 1.01 | S. cerevisiae deletion strains, locus YPR163C, strain tif3, stronger effect = lower value 1 | S. cerevisiae deletion strains, locus YPR167C, strain met16, stronger effect = lower value 1.02 | S. cerevisiae deletion strains, strain wtn01, stronger effect = lower value 0.99 | S. cerevisiae strains, strain wild type, stronger effect = lower value 0.991

C[C@H](N)CN1CCc2ccc(Br)cc21
inactive: S. cerevisiae deletion strains, locus YAL040C, strain CLN3, stronger effect = lower value 0.979 | S. cerevisiae deletion strains, locus YCL061C, strain MRC1 (second series), stronger effect = lower value 0.992 | S. cerevisiae deletion strains, locus YDR150W, strain NUM1, stronger effect = lower value 1 | S. cerevisiae deletion strains, locus YDR363W, strain ESC2, stronger effect = lower value 1.01 | S. cerevisiae deletion strains, locus YER002W, strain NOP16, stronger effect = lower value 0.992 | [1] 1.02 | [2] 1 | [3] 1 | [4] 0.997 | S. cerevisiae deletion strains, locus YNL175C, strain NOP13, stronger effect = lower value 1.01 | S. cerevisiae deletion strains, locus YNL197C, strain WHI3, stronger effect = lower value 1.02 | S. cerevisiae deletion strains, locus YNL224C, strain SQS1, stronger effect = lower value 1.01 | S. cerevisiae deletion strains, locus YOR083W, strain WHI5 (second series), stronger effect = lower value 1 | [5] 0.968
